# Pf Dd2 inh – blocks growth of Plasmodium falciparum Dd2 parasites; P. falciparum Dd2 growth, SYBR Green, 72 h; active compounds read low; 2.3% of 94,000 active; activity change, % at 10 µM; in the data active = activity change below about -80%
# C diff growth – inhibitors of Clostridium difficile growth. Clostridium difficile clinical isolate growth, OD600, 24 h; active compounds read low. 0.25% of 86,000 active. growth activity, negative = inhibition, % at 16 µg/mL (by protocol);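 active = mean growth activity at or below -80% and every replicate also at or below -80%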
# Tcruzi prolif – inhibitors of T. cruzi proliferation; T. cruzi beta-gal in NIH3T3, GalScreen luminescence, 90 h; inhibition, % at 8.34 µM; 5.9% of 77,000 active;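 active = mean inhibition above about 93%, with at least 55% of replicates each passing it, limit read from the data, passing the limit was not always enough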
# A number is an active result; - = inactive; ? = inconclusive; . = not tested or not shown; ! = a repeat was not active. Compounds with a hit are over-represented: about 6.7% of the library has one in this group of screens.
SMILES,Pf Dd2 inh,C diff growth,Tcruzi prolif
COc1ccc(S(=O)(=O)N(C)C[C@H]2OCc3ccccc3-c3c(n(C)c4ccccc34)C(=O)N([C@@H](C)CO)C[C@@H]2C)cc1,-86,.,-
N#C[C@@H]1[C@@H](c2ccc(-c3cccc(F)c3)cc2)[C@H](CO)N1c1nc(-c2ccccc2)cs1,-,-,.
COc1ccc2c3c([nH]c2c1)[C@@H](CO)N(Cc1ccc(Cl)cc1)CC31CCN(Cc2nccs2)CC1,-88,-,.
CN(C)C(=O)c1ccc(-c2ccc3c(c2)[C@@H]2[C@@H](CCN2C(=O)c2ccccn2)[C@@H](CO)N3)cc1,-,-,-
C[C@H]1CN([C@@H](C)CO)S(=O)(=O)c2ccc(Br)cc2O[C@@H]1CN(C)S(=O)(=O)c1ccc(F)cc1,-,.,-
COc1ccc2c3c(n(C)c2c1)[C@H](CO)N(C(=O)C1CCC1)CC31CN(C)C1,-,-,.
C[C@H]1CN([C@@H](C)CO)C(=O)c2c(c3ccccc3n2C)-c2ccccc2CO[C@H]1CN(C)Cc1ccc(F)cc1,-,-,.
COc1ccc2c3c([nH]c2c1)[C@@H](CO)N(S(C)(=O)=O)CC31CCN(C(=O)Cc2cccnc2)CC1,-,-,.
Cc1ccc(-c2ccc3c(c2)O[C@@H](CN(C)C)[C@H](C)CN([C@H](C)CO)S3(=O)=O)cc1,-,-,-
CC(C)CC#Cc1ccc2c(c1)O[C@@H](CN(C)Cc1cccc(F)c1)[C@@H](C)CN([C@H](C)CO)S2(=O)=O,-,-,-
C[C@H](CO)N1C[C@H](C)[C@@H](CN(C)C(=O)Cc2cccnc2)Oc2ncc(-c3ccccc3)cc2C1=O,-,.,-
COc1cccc(C#Cc2ccc([C@H]3[C@@H](CO)N4C(=O)CN(C(=O)c5ccccc5)C[C@H]34)cc2)c1,-89,-,.
C[C@@H]1CN([C@@H](C)CO)C(=O)c2cc(C#CC3CC3)cnc2O[C@H]1CN(C)Cc1ccccc1C(=O)O,-,-,-
CN(C)CC(=O)N1CCCCN2[C@H](CO)[C@H](c3ccc(-c4cccnc4)cc3)[C@@H]2C1,-,-,-
Cc1noc(C)c1S(=O)(=O)N(C)C[C@@H]1Oc2ccc(NC(=O)Cc3ccccc3)cc2CC(=O)N([C@@H](C)CO)C[C@@H]1C,-,-,-
COc1ccc2c3c(n(C)c2c1)[C@H](CO)N(C(=O)C1CCCC1)CC31CCN(C(=O)Nc2cccc(F)c2)CC1,-,-,.
CO[C@H]1CN(C)C(=O)c2ccc(NC(=O)c3nc4ccccc4s3)cc2OC[C@H](C)N(Cc2ccncc2)C[C@@H]1C,-93,.,.
N#C[C@H]1[C@H](c2ccc(C3=CCCC3)cc2)[C@@H](CO)N1c1nc(-c2ccccc2)cs1,-,-,-
Cc1noc(C)c1S(=O)(=O)Nc1ccc2c(c1)C(=O)N([C@H](C)CO)C[C@H](C)[C@@H](CN(C)S(=O)(=O)c1cccs1)O2,-,-,.
C[C@@H]1CCCCO[C@H](CN(C)C(=O)Nc2ccc(C(F)(F)F)cc2)[C@@H](C)CN([C@@H](C)CO)C(=O)c2cc(NS(=O)(=O)c3ccccc3)ccc2O1,-84,-,-
COc1cccc(NC(=O)N2[C@@H]3CNC[C@H]2C3c2ccc(-c3ccccc3)cc2)c1 (stereo partly drawn),-,-,.
COc1ccc(NC(=O)Nc2ccc3c(c2)C(=O)N([C@H](C)CO)C[C@@H](C)[C@@H](CN(C)S(=O)(=O)c2ccc(F)cc2)O3)cc1,-,-,-
C[C@H](CO)N1C[C@H](C)[C@@H](CN(C)C(=O)N[C@H](C)c2ccccc2)OCc2ccccc2-c2c(n(C)c3ccccc23)C1=O,-82,-,-
C[C@@H]1CCCCO[C@@H](CN(C)S(=O)(=O)c2ccc(Cl)cc2)[C@H](C)CN([C@H](C)CO)C(=O)c2cc(NC(=O)c3ccccc3)ccc2O1,-85,-,-
COc1ccc2c3c(n(C)c2c1)[C@@H](CO)N(C(=O)C1CCC1)CC31CN(C)C1,-,-,.
SMILES,Pf Dd2 inh,C diff growth,Tcruzi prolif
C[C@@H]1CN([C@H](C)CO)C(=O)c2cc(NC(=O)Nc3cccc4ccccc34)ccc2O[C@@H](C)CCCCO[C@H]1CN(C)Cc1ccc(C(F)(F)F)cc1,-85,-,-
CO[C@H]1CN(C)C(=O)c2ccc(NC(C)=O)cc2OC[C@H](C)N(C(=O)c2cccnc2)C[C@@H]1C,-,-,.
COc1ccc2c3c(n(C)c2c1)[C@@H](CO)N(CC1CCCC1)CC31CCN(C(=O)Nc2ccccc2)CC1,-84.1,-,.
COc1ccc(S(=O)(=O)N(C)C[C@@H]2OCCCC[C@@H](C)Oc3ccc(NC(=O)Nc4ccc(F)cc4)cc3C(=O)N([C@@H](C)CO)C[C@@H]2C)cc1,-81,-,-
C[C@@H]1CN([C@@H](C)CO)C(=O)c2cc(C#CC3CC3)cnc2O[C@H]1CN(C)C(=O)C1CCCCC1,-,.,-
O=C(Nc1cccc(Cl)c1)N1[C@@H]2CNC[C@H]1C2c1ccc(/C=C/c2ccccc2)cc1 (stereo partly drawn),-,-95!,.
Cc1noc(C)c1S(=O)(=O)N(C)C[C@@H]1OCCCC[C@@H](C)Oc2ccc(NS(=O)(=O)c3ccc(F)cc3)cc2C(=O)N([C@@H](C)CO)C[C@@H]1C,-,-,-
Cc1ccc(S(=O)(=O)Nc2ccc3c(c2)C(=O)N([C@@H](C)CO)C[C@H](C)[C@@H](CN(C)C(=O)Nc2ccc(C(F)(F)F)cc2)OCCCC[C@@H](C)O3)cc1,-,-,-
COc1ccc(NC(=O)Nc2ccc3c(c2)C(=O)N([C@@H](C)CO)C[C@@H](C)[C@@H](CN(C)C(=O)Nc2cccc4ccccc24)OCCCC[C@H](C)O3)cc1,-,-,-
O=C(NCC[C@H]1CC[C@H](NC(=O)C2CCC2)[C@@H](CO)O1)c1cc(Cl)cc(Cl)c1,-,-,.
COCC(=O)Nc1ccc2c(c1)[C@@H]1C[C@@H](CC(=O)O)O[C@@H](CO)[C@@H]1O2,-,-,.
C[C@H](NC(=O)[C@H]1[C@H](CO)[C@H]2Cn3c(cccc3=O)[C@@H]1N2Cc1ccncc1)c1ccccc1,-,-,-
CC(C)NC(=O)N[C@H]1CC[C@H](CCNC(=O)C2CCCC2)O[C@H]1CO,-,-,-
C[C@@H]1CCCCO[C@H](CN(C)S(=O)(=O)c2ccccc2)[C@H](C)CN([C@@H](C)CO)C(=O)c2cc(NC(=O)c3ccccc3)ccc2O1,-,.,-
O=C(C[C@H]1CC[C@H]2[C@@H](COC[C@@H](O)CN2C(=O)Nc2ccc(Cl)c(Cl)c2)O1)NC1CCC1,.,-99!,-
CCN1[C@@H]2c3ccc(C4=CCCC4)c(=O)n3C[C@@H]2[C@@H](CO)[C@@H]1C(=O)NC1Cc2ccccc2C1,-,-,-
C[C@@H]1CN([C@@H](C)CO)C(=O)c2cc(NC(=O)C3CC3)ccc2O[C@H]1CN(C)CC1CCCCC1,-89,.,-
COc1ccc(S(=O)(=O)N(C)C[C@H]2OCCCC[C@H](C)Oc3ccc(NS(=O)(=O)c4ccc(F)cc4)cc3C(=O)N([C@H](C)CO)C[C@H]2C)cc1,-,-,-
C[C@@H]1CN([C@@H](C)CO)C(=O)c2cccc(NC(=O)C3CCCCC3)c2O[C@H]1CN(C)Cc1ccc(C(F)(F)F)cc1,-83,-,-
Cc1ccc(S(=O)(=O)Nc2ccc3c(c2)C(=O)N([C@@H](C)CO)C[C@@H](C)[C@@H](CN(C)C(=O)Nc2ccc4c(c2)OCO4)OCCCC[C@H](C)O3)cc1,?,-,.
